From PubChem BioAssay (NCI)
The panel holds about 83,000 compounds, 20% with a hit somewhere; the sample as a whole holds those more often.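 Interpretation: 100, growth as untreated; towards 0, rising growth inhibition; 0, no net growth; 0 to -100, cell death. Compounds scoring below 10 were considered active.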 A number with no mark means an inactive call. The source made the active and inactive calls.

Columns and labels:
Test in all cases: NCI-60 one-dose screen, 48 h (100 = growth as untreated, 0 = no growth, -100 = all killed)
Conditions in all cases: 10 µM unless noted
NCI-H23 lung = system: NCI-H23 lung
NCI-H226 lung = system: NCI-H226 lung
NCI-H322M lung = system: NCI-H322M lung
HOP-62 NSCLC = system: HOP-62 NSCLC
NCI-H460 lung = system: NCI-H460 lung
NCI-H522 lung = system: NCI-H522 lung
A549/ATCC NSCLC = system: A549/ATCC NSCLC
786-0 renal = system: 786-0 renal
COLO 205 colon = system: COLO 205 colon
DU-145 prostate = system: DU-145 prostate
K-562 leukemia = system: K-562 leukemia
MDA-MB-231 breast = system: MDA-MB-231 breast
RXF 393 renal = system: RXF 393 renal
SF-268 CNS = system: SF-268 CNS
SF-295 CNS = system: SF-295 CNS
SF-539 CNS = system: SF-539 CNS
UACC-257 melanoma = system: UACC-257 melanoma
M14 melanoma = system: M14 melanoma
HCT-15 colon = system: HCT-15 colon
MALME-3M melanoma = system: MALME-3M melanoma

Structure (SMILES) | growth (NCI-H23 lung) | growth (NCI-H226 lung) | growth (NCI-H322M lung) | growth (HOP-62 NSCLC) | growth (NCI-H460 lung) | growth (NCI-H522 lung) | growth (A549/ATCC NSCLC) | growth (786-0 renal) | growth (COLO 205 colon) | growth (DU-145 prostate) | growth (K-562 leukemia) | growth (MDA-MB-231 breast) | growth (RXF 393 renal) | growth (SF-268 CNS) | growth (SF-295 CNS) | growth (SF-539 CNS) | growth (UACC-257 melanoma) | growth (M14 melanoma) | growth (HCT-15 colon) | growth (MALME-3M melanoma)
CC1=CSC2=NCCN12 | 104% | 112% | 118% | 108% | 109% | 100% | 105% | 104% | 107% | 108% | 101% | 122% | 121% | 102% | 132% | 95.8% | 116% | 108% | 109% | –
COC(=O)CC1=C(C)/C(=C/c2[nH]c(-c3ccc[nH]3)cc2OC)N=C1C | 6.26% (active) | 24.6% | 18.2% | -10.9% (active) | 4.72% (active) | -74.8% (active) | 9.1% (active) | -2.31% (active) | 9.09% (active) | 24.2% | -23.6% (active) | -14.3% (active) | 8.29% (active) | 22.7% | -46.6% (active) | -4.76% (active) | -8.53% (active) | 7.46% (active) | 3.06% (active) | –
COc1ccc2nc3cc(Cl)ccc3c(Nc3cc(C(C)C)c(O)cc3C)c2c1 | 40.1% | 79.5% | 51.5% | 58.2% | 35.3% | -20.1% (active) | 14.5% | 35.5% | 15.7% | 52.3% | 19.4% | 37.7% | – | 64% | 5.22% (active) | 59.5% | 47% | 56.2% | 10.6% | 39.3%
O=C(/C(=N/O)S(=O)(=O)c1ccccc1)c1cccs1 | 94.2% | 102% | 111% | 94.4% | 102% | 143% | 106% | 99.8% | 104% | 115% | 93.1% | 109% | – | 106% | 104% | 109% | 106% | 105% | 105% | 106%
CSc1ncc2ncn(C3OC(CO)C(O)C3O)c2n1 (stereo unspecified) | 137% | 102% | 124% | 119% | 120% | 119% | 108% | 110% | 142% | 115% | 104% | 108% | – | 103% | 107% | 114% | 126% | 107% | 114% | 126%
NS(=O)(=O)c1ccc(NC2=C(Cl)C(=O)c3ccccc3C2=O)cc1 | 80.9% | 61.9% | 113% | 102% | 116% | 70.1% | 112% | 104% | 95.2% | 142% | 18.6% | 79.7% | – | 118% | 111% | 89.6% | 92.5% | 99.9% | 46.5% | 135%
Cc1ccc(C=C2C(Cl)=C(Cl)C(Cl)=C2Cl)cc1 | -57.5% (active) | -79% (active) | -37.2% (active) | -58.6% (active) | -31.3% (active) | -57.2% (active) | -61.2% (active) | -86.8% (active) | -80.3% (active) | -45.3% (active) | 24.6% | -6.71% (active) | – | -68.6% (active) | -19.5% (active) | -84.5% (active) | -83.2% (active) | -85.8% (active) | -69.5% (active) | -45.1% (active)
CCCCCCCC1(C)NC(=O)NC1=O (stereo unspecified) | 132% | 113% | 119% | 102% | 104% | 99.6% | 122% | 108% | 120% | 115% | 90.6% | 116% | – | 106% | 124% | 97.6% | 114% | 106% | 113% | 126%
CCOc1nc(-c2ccccc2)cc2c(O)c(C(=O)n3nc(C)cc3C)[nH]c(=O)c12 | 97.6% | 91.8% | 103% | 105% | 107% | 104% | 102% | 100% | 108% | 111% | 86.7% | 112% | – | 99% | 101% | 101% | 112% | 102% | 100% | 102%
